# Hit rate of the full screen: of about 13,000 compounds, about 3,200 (25%) showed an effect of 50% or more. This is one part of the list.
# Tested on: P. falciparum stage V gametocytes
# Parameters: BacTiter-Glo ATP luminescence viability of purified stage V gametocytes in 384-well plates, per cent inhibition versus DMSO
# Details: 48 h, 5 µM; inhibitor
row,Compound,% Inhibition [%]
1,CCN(CC)CCN(Cc1ccc(-c2ccc(C(F)(F)F)cc2)cc1)C(=O)Cn1c(CCc2cccc(F)c2F)nc(=O)c2cccnc21 [TCMDC-141013],97.72
2,Cc1ccc(Nc2nc(C)cc(N3CCN(c4ccccc4)CC3)n2)cc1 [TCMDC-125308],-56.11
3,CC(C)(C)OC(=O)Cn1cnc2cc(NC(=O)c3cc([N+](=O)[O-])cc([N+](=O)[O-])c3)ccc21 [TCMDC-131910],-17.84
4,CCCOc1ccccc1C(=O)Nc1nonc1-c1ccc(OCC)c(OCC)c1 [TCMDC-124767],53.72
5,CCN(CC1CCN(CC2(O)CCOCC2)CC1)c1cc(C)nc(Nc2ccc(Cl)cc2)n1 [TCMDC-133808],30.17
6,CC(C)C[C@@H]1C(=O)N[C@H](C2Cc3ccccc3C2)C(=O)N1[C@@H](C(=O)O)c1ccc(F)cc1F [TCMDC-138777],-24.68
7,C(=Cc1nc2ccccc2s1)c1ccc2c(c1)OCCO2 [TCMDC-124539],68.35
8,CCCc1cc(C)ccc1OCCCON1C(NC(=O)OCC)=NC(NC(=O)OCC)=NC1(C)C [TCMDC-131343],12.88
9,CC(C)(C)c1nn(-c2ccc(Cl)cc2)c2[nH]c(=O)c(CNC3CCCC3)cc12 [TCMDC-123909],44.22
10,NC1=NC2(CCCCC2)N(OCCCCCCCCNc2nc(N)nc(N)n2)C(N)=N1 [TCMDC-140517],6.685
11,COc1cc2c(cc1OC)CN(CCCCc1ccc(NC(=O)c3cc(Cl)cc(Cl)c3)cc1)CC2 [TCMDC-138174],-15.17
12,COc1ccc(Nc2ncc3c(-c4ccc(NC(=O)c5cccc(C(F)(F)F)c5)cc4)c[nH]c3n2)cc1OC [TCMDC-138863],-42.22
13,Cc1ccc(F)c(OCC2CCCN(c3ccc(C(=O)NC4CC4)cn3)C2)c1 (stereo not shown) [TCMDC-134035],18.85
14,COc1cc2nc(N3CCN(C(=O)c4cccc(I)c4)CC3)nc(N)c2cc1OC [TCMDC-131895],98.03
15,Nc1nc(N)c2c(ccc3c2cnn3Cc2cccnc2)n1 [TCMDC-131932],23.15
16,COc1cc(CCNC(=O)Cc2ccc3ccccc3c2)ccc1OCc1ccccc1 [TCMDC-137227],57.44
17,CN(C)CCN(C)Cc1ccc(-c2ccc3c(Nc4ccc(Cl)cc4F)ccnc3c2)o1 [TCMDC-138388],33.59
18,CCOc1ccc(S(=O)(=O)N(C)c2ccc(OCC(=O)Nc3nccs3)cc2)cc1 [TCMDC-123622],21.93
19,Nc1ncc(-c2ccccc2)cc1-c1nc2cc(Cl)c(F)cc2[nH]1 [TCMDC-138783],-16.12
20,c1ccc(CCNc2ccnc(Nc3ccc4n[nH]nc4c3)n2)cc1 [TCMDC-136881],0.773
21,Cc1ccc(C(C)C)cc1CON1C(N)=NC(N)=NC1(C)C [TCMDC-131323],26.53
22,CC1N=C(N)N=C(N)N1OCc1cccc2ccccc12 (stereo not drawn) [TCMDC-131595],37.89
23,CCCC(C)NC(=O)C(N)Cc1cccc(I)c1 (stereo not shown) [TCMDC-141272],-22.86
24,COc1ccc(Nc2ncc3c(-c4cccc(NC(=O)Cc5cccc(O)c5)c4)c[nH]c3n2)cc1OC [TCMDC-135247],-20.67
25,Nc1c2nc(-c3c(F)cccc3Cl)[nH]c(=O)c2nc(=O)n1-c1ccccc1 [TCMDC-124052],4.598
26,FC(F)(F)COc1ccc2ccccc2c1CNCCCCCCNCc1c(OCC(F)(F)F)ccc2ccccc12 [TCMDC-137816],113.4
27,O=C(Nc1cccc(-c2ccc(-c3nc4cc(F)ccc4[nH]3)s2)c1)c1ccncc1 [TCMDC-136968],-9.65

row,Compound,% Inhibition [%]
1,COC(=O)c1cccc(NC(=O)NCCNc2ccnc(Nc3ccc(F)cc3)n2)c1 [TCMDC-133642],41.44
2,CCc1ccc(C(=O)Nc2cccc(CN3CCCN(Cc4ccc(O)cc4)CC3)c2)cc1 [TCMDC-141884],21.35
3,Cc1cc2c(NC(=O)NC3CCN(Cc4ccc(Cl)c(Cl)c4)CC3)cccc2cn1 [TCMDC-141771],11.02
4,O=C(Nc1cccc(F)c1)N(Cc1ccc(-c2ccc(CN3CCNCC3)cc2)cc1)C1CCN(Cc2ccccc2)CC1 [TCMDC-139654],96.89
5,Cc1cccc2[nH]c(-c3ccc(-c4ccc(CNCC(C)C)cc4)cc3)nc12 [TCMDC-132803],16.22
6,COc1ccc2nccc([C@@H](O)CN3CCC(NC(=O)/C=C/c4ccnc5ccccc45)CC3)c2c1 [TCMDC-141103],15.04
7,N=C(N)c1cc(Br)cc(NC(=O)Nc2cc(Br)cc(C(=N)N)c2)c1 [TCMDC-124180],-21.96
8,Cc1cccc2[nH]c(-c3cccc(-c4cccc(NC(=O)c5ccncc5)c4)c3)nc12 [TCMDC-136965],-36.15
9,Cc1cc(N(C)CCCN(C)C)nc(Nc2ccc(Br)cc2)n1 [TCMDC-136888],36.7
10,COc1cc(C)nc2ccc(NC(=O)Nc3ccc([N+](=O)[O-])cc3C)cc12 [TCMDC-139395],-13.54
11,CCCCCCN1CCN(Cc2cccc(NC(=O)c3ccc(Cl)c(Cl)c3)c2)CC1 [TCMDC-134617],-46.23
12,CCCCCCCCc1[nH]c(C)c(Br)c(=O)c1Br [TCMDC-137433],43.41
13,c1cc(CNC2CCCC2)cc(-c2ccc(CNc3ccc4ncccc4c3)cc2)c1 [TCMDC-140726],91.8
14,CC(C)(CNC(=O)C1CCN(CC2CCCCC2)CC1)c1nc(-c2ccc(Cl)c(O)c2)c(-c2ccncc2)[nH]1 [TCMDC-141147],-93.22
15,CC(C)N1CCC(Oc2ccc(CN3CCN(C(c4ccccc4)c4ccc(Cl)cc4)CC3)cc2)CC1 (stereo not shown) [TCMDC-132411],68.21
16,Cc1cc(N)c2cc(NC(=O)c3ccc4ccccc4c3)ccc2n1 [TCMDC-139362],110.4
17,COc1ccccc1/C=C/C(=O)N(C)C1CCN(CCCCCNC(=O)/C=C/c2ccc(Cl)c(Cl)c2)CC1 [TCMDC-139985],9.126
18,Cc1ccc(Cn2nc(Cl)c(N3CCNCC3)cc2=O)cc1NC(=O)Nc1ccc(-c2ccccc2)cc1 [TCMDC-141698],114.4
19,COc1ccc(NC(=O)NC2CCN(CCCCCNC(=O)/C=C/c3ccc(Cl)c(Cl)c3)C2)c(OC)c1 (stereo not shown) [TCMDC-139525],95.6
20,COc1ccc(S(=O)(=O)NC2CCN(CCNC(=O)Nc3cc(C)nc4ccccc34)C2)cc1 (stereo not shown) [TCMDC-136141],-35.07
21,COc1ccc(CNC2CCN(C)CC2)cc1-c1ccc(S(=O)(=O)NC2CCC2)c(C)c1 [TCMDC-132270],86.28
22,O=C(NC1CCCCC1)N(Cc1ccc(-c2ccc(CNC3CCCC3)cc2)cc1)C1CCN(Cc2ccccc2)CC1 [TCMDC-140639],105.2
23,Cc1noc(-c2cccs2)c1C(=O)NCCc1cccc(Cl)c1 [TCMDC-124801],0.8455
24,Cc1cnc(C(=O)Nc2cccc(-c3ccc(-c4nc5cc(C(F)(F)F)ccc5[nH]4)s3)c2)cn1 [TCMDC-137028],12.51
25,CC(=O)N(Cc1ccccc1-c1cccc(CNCCc2ccccc2)c1)C1CCN(Cc2ccccc2)CC1 [TCMDC-140524],45.75
26,CN(C)CCN(C)Cc1ccc(-c2ccc3c(Nc4ccc(Oc5ccccn5)cc4)ccnc3c2)o1 [TCMDC-138426],89.24
27,CC(C)c1ccc(CN2CCC(NC(=O)c3ccc(-c4ccccc4F)s3)CC2)cc1 [TCMDC-134345],-26.31

row,Compound,% Inhibition [%]
1,CC(C)NCc1ccc(-c2cccc(-c3nc4ccc(F)cc4[nH]3)c2)cc1 [TCMDC-132737],4.072
2,CN(C)c1cccc(NC(=O)N[C@H]2N=C(c3ccccc3)c3ccccc3N(CC(=O)N3CCCC3)C2=O)c1 [TCMDC-131987],37.26
3,CN1CCN(c2nc(NCCNc3ccc([N+](=O)[O-])cc3)c3ccccc3n2)CC1 [TCMDC-124567],35.05
4,COCCNCc1ncsc1-c1ccc2c(Nc3ccc(Oc4ccccc4)cc3)ccnc2c1 [TCMDC-138440],7.654
5,O=C(Nc1ccc(OC2CCN(Cc3ccc(F)cc3)C2)c(Cl)c1)c1ccoc1 (stereo not drawn) [TCMDC-133755],23.17
6,O=C(NC1CCN(CC2(c3ccc(Cl)cc3)CCCCC2)CC1)c1ccn[nH]1 [TCMDC-124828],65.33
7,CC(O)C1CCCCN1C(=O)c1cccc(-c2cccc(-c3nc4cc(C(F)(F)F)ccc4[nH]3)c2)c1 (stereo not shown) [TCMDC-132335],13.24
8,N#Cc1ccccc1Sc1ccccc1C(=O)Nc1ccc2ccccc2n1 [TCMDC-125464],33.3
9,Cc1cccc2nc(-c3ccc(-c4ccc(CN5CCC(C(N)=O)CC5)cc4)s3)[nH]c12.O=C(O)C(F)(F)F [TCMDC-132695],10.69
10,Oc1ccc(CCNc2nc(NCc3ccccc3-c3ccc(F)cc3)nc(N3CCNCC3)n2)cc1 [TCMDC-133783],11.92
11,COc1ccc(CNCc2ccc(F)cc2)cc1-c1ccc(S(=O)(=O)NCCN2CCCC2)c(C)c1 [TCMDC-132224],105.7
12,CC(C)Sc1nc2c(c(=O)n1Cc1ccco1)C1(CCCC1)Cc1ccccc1-2 [TCMDC-125844],9.662
13,COc1ccc(CC(=O)NC2CCN(c3ccnc4cc(Cl)ccc34)C2)cc1 (stereo not shown) [TCMDC-133665],-28.04
14,CCN1CCC(N(Cc2ccc(-c3ccc(C(F)(F)F)cc3)cc2)C(=O)Cn2c(CCc3cccc(F)c3F)cc(=O)c3ccccc32)C1 (stereo not shown) [TCMDC-141300],90.33
15,O=C(/C=C/c1ccc(Cl)c(Cl)c1)NCCCCCN1CCC(NC(=O)Nc2ccc3c(c2)OCO3)CC1 [TCMDC-135718],-35.92
16,CC1(C)N=C(N)N=C(N)N1OCCc1cccc2ccccc12 [TCMDC-131663],2.124
17,Cc1ccc(NC(=O)c2ccc(N3CCN(c4ccncc4)CC3)cc2)cc1F [TCMDC-135126],6.025
18,COC(=O)c1ccccc1COc1ccc(CC2(NC(=O)[C@H](Nc3ccc(C#N)c4ccccc34)C(C)(C)C)CCCC2)cc1 [TCMDC-136783],21.91
19,COc1cc(Cc2cnc3nc(N)nc(N)c3c2C)cc(OC)c1OC [TCMDC-138058],-6.965
20,Cc1cc(NC(=O)Nc2ccc(I)c(OCCN(C)C)c2)ccc1Br [TCMDC-139108],-4.695
21,COc1ccc(O)c(Cc2cnc3nc(N)[nH]c(=O)c3c2C)c1 [TCMDC-137766],-34.15
22,C#CCN(Cc1cc2c(=O)[nH]c(N)nc2cc1C)c1ccc(C(=O)N[C@@H](CCC(=O)O)C(=O)O)cc1 [TCMDC-132041],1.845
23,COc1ccc2nccc([C@@H](O)CN3CCC(NCc4cc5oc(=O)n(C)c5cc4F)CC3)c2c1 [TCMDC-141144],-1.57
24,O=C(NCCC1CCN(CCc2c[nH]c3ccccc23)CC1)Nc1ccc(Cl)c(Cl)c1 [TCMDC-139151],31.54
25,CCN(CC)CCN(Cc1ccc(-c2ccc(C(F)(F)F)cc2)cc1)C(=O)Cn1c(SCc2ccc(F)cc2)cc(=O)c2ccccc21 [TCMDC-140791],99.53
